Experimental data from PubChem BioAssay.
Values without a mark were called inactive. Calls of active or inactive are those of the source. Rule as the data show it: active = inhibition above about 28%; inactive = the rest.

Experiment: StAR promoter reporter inhibitors, counter-screen for LRH-1 inverse agonist project, cell-based, luminescence, high throughput (AID 651611)
Conditions: StAR promoter luciferase reporter counterscreen, at 3.6 µM, active compounds read high

Question: For `O=C(Cn1ncc2c([nH]c3ccccc32)c1=O)Nc1ccc(CN2CCCCC2)cc1`, which inhibition is on record?
Answer: The inhibition was 5.26%.

Question: Which inhibition does the source give for `Cc1nc2ccccc2n1/N=C/c1ccc([N+](=O)[O-])s1` here?
Answer: The inhibition was 20.9%.

Question: For `CCCCCCCCN1C(=O)[C@H](CC(=O)NCC23CC4CC(CC(C4)C2)C3)C[C@@]2(C(=O)OCC)CCCC=C12`, which inhibition is on record?
Answer: Its inhibition is 22.3%.

Question: Which inhibition does the source give for `O=C(c1ccc(=O)n(Cc2ccccc2)n1)N1CCN(C/C=C/c2ccccc2)CC1` here?
Answer: The inhibition was 2.26%.

Question: For `O=C(NCC1CCCO1)c1ccc(NC(=O)c2cccc([N+](=O)[O-])c2)cc1` (stereo not given), which inhibition is on record?
Answer: The inhibition was 3.83%.

Question: With `COc1cc2cc(C(=O)NC(C)c3cccc4ccccc34)c(N)nc2cc1OC` (stereo not given) as the compound, how does the inhibition read?
Answer: Its inhibition is 34.5% (active).

Question: With `CCN(CC)C1Oc2cc3c(cc2C(c2cccc(OC)c2O)C1C)OCO3` (stereo not given) as the compound, how does the inhibition read?
Answer: The inhibition was 23.9%.

Question: For `C=CC(=O)Nc1cccc(Oc2ncnc3[nH]cc(-c4cnc5ccccc5c4)c23)c1`, which inhibition is on record?
Answer: Its inhibition is 27.3%.

Question: For `CC(Oc1ccc(S(=O)(=O)N2CCCC2)cc1[N+](=O)[O-])C(=O)NC(C)c1ccccc1` (stereo not given), which inhibition is on record?
Answer: The inhibition was 4.94%.

Question: For `COc1cc2c(OC(C)=O)c3c(c(-c4ccc5c(c4)OCO5)c2cc1OC)C(=O)OC3`, which inhibition is on record?
Answer: Its inhibition is 55.8% (active).

Question: For `Cc1cc(OCC(=O)NC2CC2)c2c(C)c(C)c(=O)oc2c1`, which inhibition is on record?
Answer: Its inhibition is 13.4%.

Question: Which inhibition does the source give for `COc1ccc(CCNC(=O)CSC2=Nc3ccccc3C3=NC(C(C)C)C(=O)N23)cc1OC` (stereo not given) here?
Answer: The inhibition was 21.5%.

Question: With `Cn1c(SCC(=O)Nc2ccc3nc(SCC(=O)NC4CC4)sc3c2)nnc1-c1ccccc1` as the compound, how does the inhibition read?
Answer: The inhibition was 12.3%.

Question: For `CC(O)(c1ccc(F)c(F)c1)c1nc(-c2ccc(S(C)(=O)=O)cc2)cs1` (stereo not given), which inhibition is on record?
Answer: Its inhibition is 3.51%.

Question: Which inhibition does the source give for `Cc1ccc(NC(=O)CSc2sc3c(O)cc(=O)[nH]c3c2C#N)c(F)c1` here?
Answer: The inhibition was 7.65%.

Question: With `COc1cc(-c2cc(C(=O)NCc3ccc(S(N)(=O)=O)cc3)c3ccccc3n2)cc(OC)c1OC` as the compound, how does the inhibition read?
Answer: The inhibition was 27.1%.

Question: With `O=C(Cn1cc(COc2ccc(C(=O)c3ccccc3)cc2)nn1)c1ccc(O)cc1` as the compound, how does the inhibition read?
Answer: The inhibition was 25.8%.

Question: Which inhibition does the source give for `COc1cc(NC(=O)c2ccc([N+](=O)[O-])o2)ccc1NC(=O)c1cccs1` here?
Answer: Its inhibition is 30.9% (active).

Question: With `CC(C)Cn1c(N)c(C(=O)NCC2CCCO2)c2nc3ccccc3nc21` (stereo not given) as the compound, how does the inhibition read?
Answer: The inhibition was 23.3%.

Question: With `CC(=O)Nc1ccc(NC(=O)CSc2nc3nc(-c4cccs4)cc(C(F)(F)F)c3c(=O)[nH]2)cc1` as the compound, how does the inhibition read?
Answer: Its inhibition is 8.21%.

Question: For `O=[N+]([O-])c1ccc(N2CCCC2)nc1N1CCCC1`, which inhibition is on record?
Answer: Its inhibition is 11.1%.

Question: Which inhibition does the source give for `CC(C)OC(=O)C(=O)NNc1ccccc1` here?
Answer: The inhibition was 12.3%.

Question: Which inhibition does the source give for `COc1cccc(-c2cnc3c(NC=O)cc(-c4ccc(S(C)(=O)=O)cc4)cn23)c1` here?
Answer: The inhibition was 30.2% (active).

Question: Which inhibition does the source give for `CCCCOCCCNc1ncnc2c1[nH]c1ccccc12` here?
Answer: The inhibition was 13.1%.

Question: For `Cc1ccc(S(=O)(=O)Oc2ccccc2/C=N/NC(N)=S)cc1`, which inhibition is on record?
Answer: Its inhibition is 42.5% (active).

Question: For `O=C(CCl)Nc1cccn2ncnc12`, which inhibition is on record?
Answer: The inhibition was 33.1% (active).

Question: Which inhibition does the source give for `Cc1ccccc1C(=O)NC1CCN(CC(=O)Nc2ccc(Br)cc2)CC1` here?
Answer: Its inhibition is 5.55%.

Question: For `CCN(CC)c1ccc(NC(=O)CSc2nnc(N)s2)cc1C`, which inhibition is on record?
Answer: The inhibition was -2.14%.

Question: For `CN(C)c1nnnn1-c1cccc(Oc2ncc(C(F)(F)F)cc2Cl)c1`, which inhibition is on record?
Answer: The inhibition was 8.18%.

Question: Which inhibition does the source give for `COc1ccc(-c2oc(=O)c3cc(OC)c(OC)cc3c2C#CCCO)cc1` here?
Answer: Its inhibition is 33.4% (active).

Question: For `Fc1ccc(Br)cc1SCCc1ccncc1`, which inhibition is on record?
Answer: The inhibition was 1.89%.

Question: With `O=C(CSc1ncnc2c1cnn2-c1ccccc1)Nc1ccc2c(c1)OCO2` as the compound, how does the inhibition read?
Answer: The inhibition was 11%.

Question: For `CSc1nc(SCC(=O)NCc2ccco2)c2c3c(sc2n1)COC(C)(C)C3`, which inhibition is on record?
Answer: Its inhibition is 6.43%.

Question: Which inhibition does the source give for `CC(/C=C(\NC(=O)c1ccccc1)C(=O)N=Nc1c(O)[nH]c2ccc(C)cc12)=C\c1ccccc1` here?
Answer: The inhibition was 34.2% (active).

Question: With `Cc1cc(C)nc(SCC(=O)Nc2ccc(N3CCOCC3)c(Cl)c2)n1` as the compound, how does the inhibition read?
Answer: The inhibition was -5.17%.

Question: For `Cc1cc(C)n(-c2nc(Nc3ccccc3C(F)(F)F)nc(-n3nc(C)cc3C)n2)n1`, which inhibition is on record?
Answer: The inhibition was 20.8%.

Question: For `O=C(NNc1c(F)c(F)cc(F)c1F)C1CCN(S(=O)(=O)c2ccccc2F)CC1`, which inhibition is on record?
Answer: The inhibition was -3.09%.

Question: For `N=c1sccn1CC(=O)Nc1ccc(S(N)(=O)=O)cc1`, which inhibition is on record?
Answer: The inhibition was 17.1%.

Question: Which inhibition does the source give for `Cc1ccc(C(O)(C(=O)NN(C(=O)c2ccccc2)c2ccccc2)c2ccc(C)cc2)cc1` here?
Answer: The inhibition was 8.63%.

Question: With `O=C(Nc1ccccc1Cl)c1ccc([N+](=O)[O-])o1` as the compound, how does the inhibition read?
Answer: Its inhibition is 29.4% (active).
